Experimental data published in PubChem BioAssay AID1159580 (chemical genetic matrix, 2015).
Screen size: about 5,500 compounds; about 2,000 (36%) were called active. About 18% were inconclusive and are not listed. No stated cut-off is given here; in the data, active means normalized growth mostly below about 0.91 (no sharp cut-off); inconclusive means no clear call, values can overlap the other calls; inactive means mostly above about 0.92. This is one part of the list.

Experiment: chemical genetic growth profiling, strain panel (AID 1159580);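 further: tested at 20 µM; growth read once vehicle control cultures reached saturation at 30 °C; 1 = growth at the plate median or of vehicle wells; lower values mean less growth of the strain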
Settings: growth OD

Measured: normalized growth

C[C@]12CCC3c4ccc(O)cc4CCC3C1CC[C@@H]2O (stereo not given in full)
inactive: S. cerevisiae deletion strains, locus YJR066W, strain TOR1, hits give low values 0.902 | S. cerevisiae deletion strains, locus YJR075W, strain HOC1, hits give low values 1.02 | S. cerevisiae deletion strains, locus YKL009W, strain mrt4, hits give low values 0.892 | S. cerevisiae deletion strains, locus YKL068W, hits give low values 1.02 | S. cerevisiae deletion strains, locus YKL085W, strain MDH1 (second series), hits give low values 1.04 | S. cerevisiae deletion strains, locus YKL085W, strain MDH1, hits give low values 1.04 | S. cerevisiae deletion strains, locus YKL160W, strain elf1, hits give low values 0.988 | S. cerevisiae deletion strains, locus YKL190W, strain CNB1, hits give low values 1.03 | S. cerevisiae deletion strains, locus YKR001C, strain vps1, hits give low values 0.915 | S. cerevisiae deletion strains, locus YKR026C, strain gcn3, hits give low values 1.03 | S. cerevisiae deletion strains, locus YKR091W, strain srl3, hits give low values 1.02 | S. cerevisiae deletion strains, locus YLL001W, strain dnm1, hits give low values 1.02 | S. cerevisiae deletion strains, locus YLL026W, hits give low values 0.982 | S. cerevisiae deletion strains, locus YLL041C, strain sdh2, hits give low values 1.02 | S. cerevisiae deletion strains, locus YLR027C, strain aat2, hits give low values 0.973 | S. cerevisiae deletion strains, locus YLR039C, strain RIC1, hits give low values 0.866 | S. cerevisiae deletion strains, locus YLR058C, strain SHM2, hits give low values 1 | S. cerevisiae deletion strains, locus YLR102C, strain apc9, hits give low values 1.01 | S. cerevisiae deletion strains, locus YLR113W, strain HOG1, hits give low values 0.983 | S. cerevisiae deletion strains, locus YLR221C, strain rsa3, hits give low values 0.977 | S. cerevisiae deletion strains, locus YLR258W, strain gsy2, hits give low values 0.96 | S. cerevisiae deletion strains, locus YLR262C, strain YPT6, hits give low values 0.819 | S. cerevisiae deletion strains, locus YLR268W, strain sec22, hits give low values 0.936 | S. cerevisiae deletion strains, locus YLR320W, strain mms22, hits give low values 0.892 | S. cerevisiae deletion strains, locus YLR330W, strain CHS5, hits give low values 1 | S. cerevisiae deletion strains, locus YLR342W, strain FKS1 (second series), hits give low values 0.868 | S. cerevisiae deletion strains, locus YLR342W, strain FKS1, hits give low values 1 | S. cerevisiae deletion strains, locus YLR357W, strain rsc2, hits give low values 1.03 | S. cerevisiae deletion strains, locus YLR370C, strain arc18, hits give low values 1 | S. cerevisiae deletion strains, locus YLR371W, strain rom2, hits give low values 1.02 | S. cerevisiae deletion strains, locus YLR384C, strain iki3, hits give low values 1.02 | S. cerevisiae deletion strains, locus YLR418C, strain cdc73, hits give low values 0.896 | S. cerevisiae deletion strains, locus YML016C, strain PPZ1, hits give low values 1.01 | S. cerevisiae deletion strains, locus YML032C, strain rad52, hits give low values 0.977 | S. cerevisiae deletion strains, locus YML120C, strain ndi1, hits give low values 0.996 | S. cerevisiae deletion strains, locus YML124C, strain tub3, hits give low values 1.01 | S. cerevisiae deletion strains, locus YMR058W, strain fet3, hits give low values 0.917 | S. cerevisiae deletion strains, locus YMR078C, strain ctf18, hits give low values 0.985 | S. cerevisiae deletion strains, locus YMR125W, strain sto1, hits give low values 1.1 | S. cerevisiae deletion strains, locus YMR129W, hits give low values 1.02 | S. cerevisiae deletion strains, locus YMR205C, strain PFK2, hits give low values 1.01 | S. cerevisiae deletion strains, locus YMR223W, strain ubp8, hits give low values 0.974 | S. cerevisiae deletion strains, locus YMR231W, strain pep5, hits give low values 1.01 | S. cerevisiae deletion strains, locus YMR263W, strain SAP30, hits give low values 0.98 | S. cerevisiae deletion strains, locus YMR307W, strain GAS1, hits give low values 0.929 | S. cerevisiae deletion strains, locus YNL067W, strain RPL9B, hits give low values 0.978 | S. cerevisiae deletion strains, locus YNL071W, strain lat1, hits give low values 0.958 | S. cerevisiae deletion strains, locus YNL153C, strain GIM3, hits give low values 0.955 | S. cerevisiae deletion strains, locus YNL183C, strain NPR1, hits give low values 0.912 | S. cerevisiae deletion strains, locus YNL209W, strain ssb2, hits give low values 1.01 | S. cerevisiae deletion strains, locus YNL233W, strain BNI4, hits give low values 0.997 | S. cerevisiae deletion strains, locus YNL248C, strain rpa49, hits give low values 0.993 | S. cerevisiae deletion strains, locus YNL250W, strain rad50, hits give low values 0.955 | S. cerevisiae deletion strains, locus YNL271C, strain bni1, hits give low values 0.977 | S. cerevisiae deletion strains, locus YNL307C, strain MCK1, hits give low values 0.987 | S. cerevisiae deletion strains, locus YNL322C, strain KRE1 (second series), hits give low values 1.03 | S. cerevisiae deletion strains, locus YNR049C, strain mso1, hits give low values 1.02 | S. cerevisiae deletion strains, locus YNR052C, strain pop2, hits give low values 0.928 | S. cerevisiae deletion strains, locus YOL006C, strain TOP1, hits give low values 0.744 | S. cerevisiae deletion strains, locus YOL012C, strain htz1 1.8 | S. cerevisiae deletion strains, locus YOL147C, strain pex11, hits give low values 1 | S. cerevisiae deletion strains, locus YOR001W, strain rrp6, hits give low values 0.948 | S. cerevisiae deletion strains, locus YOR061W, strain CKA2, hits give low values 0.984 | S. cerevisiae deletion strains, locus YOR069W, strain VPS5, hits give low values 1 | S. cerevisiae deletion strains, locus YOR070C, strain gyp1, hits give low values 0.974 | S. cerevisiae deletion strains, locus YOR080W, strain dia2, hits give low values 0.996 | S. cerevisiae deletion strains, locus YOR083W, strain WHI5, hits give low values 0.96 | S. cerevisiae deletion strains, locus YOR106W, strain vam3, hits give low values 0.934 | S. cerevisiae deletion strains, locus YOR136W, strain idh2, hits give low values 0.978 | S. cerevisiae deletion strains, locus YOR144C, strain elg1, hits give low values 0.974 | S. cerevisiae deletion strains, locus YOR231W, strain MKK1, hits give low values 0.928 | S. cerevisiae deletion strains, locus YOR265W, strain rbl2, hits give low values 0.986 | S. cerevisiae deletion strains, locus YOR270C, strain vph1, hits give low values 0.797 | S. cerevisiae deletion strains, locus YOR290C, strain snf2, hits give low values 0.906 | S. cerevisiae deletion strains, locus YOR316C, strain cot1, hits give low values 1 | S. cerevisiae deletion strains, locus YPL051W, strain arl3, hits give low values 0.953 | S. cerevisiae deletion strains, locus YPL055C, strain LGE1, hits give low values 0.907 | S. cerevisiae deletion strains, locus YPL078C, strain atp4, hits give low values 0.963 | S. cerevisiae deletion strains, locus YPL106C, strain sse1, hits give low values 1.08 | S. cerevisiae deletion strains, locus YPL240C, strain hsp82, hits give low values 0.999 | S. cerevisiae deletion strains, locus YPL256C, strain CLN2, hits give low values 0.99 | S. cerevisiae deletion strains, locus YPR119W, strain clb2, hits give low values 1.03 | S. cerevisiae deletion strains, locus YPR141C, strain kar3, hits give low values 1.03 | S. cerevisiae deletion strains, locus YPR163C, strain tif3, hits give low values 0.963 | S. cerevisiae deletion strains, locus YPR167C, strain met16, hits give low values 0.985 | S. cerevisiae deletion strains, strain wtn01, hits give low values 0.92 | S. cerevisiae strains, strain wild type, hits give low values 1
active: S. cerevisiae deletion strains, locus YLR262C, strain YPT6 (second series), hits give low values 0.738 | S. cerevisiae deletion strains, locus YNL298W, strain CLA4, hits give low values 0.897 | S. cerevisiae deletion strains, locus YOR184W, strain ser1, hits give low values 0.857
